Screens: PubChem BioAssay, National Center for Advancing Translational Sciences (NCATS)
Gal4-VP16 FLuc = inhibits Gal4-VP16 luciferase reporter, ROR gamma counter-screen. hit rate 3.5% among 310,000. Potency, µM (titrated, usually from 53.6 µM), for the others: top-dose activity, negative = inhibition, most hits filed as inhibitors. Drosophila S2 Gal4-VP16 UAS-luciferase, luminescence, 20 h;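 also: Gal4-VP16 expression switched on by copper sulfate through the metallothionein promoter; potency is read from the fitted curve at half-maximal effect; nearly all actives have a fitted effect of over 50% in size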
IL-1B inflam inh = blocks inflammasome-driven IL-1 beta release; activity change, % at 57.5 µM; THP-1 LPS/ATP IL-1B secretion, AlphaLISA, 16 h; hits give low values; AID 743279; hit rate 4.7% among 360,000; in the data active = activity change below about -50%; inconclusive = mostly about -30% to -49%
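Secreted IL-1B measured by AlphaLISA bead assay after 16 h compound exposure of THP-1 cells; compounds (final up to 57.5 uM) added 1 h before LPS (250 ng/mL) and ATP (1.25 mM) stimulation; lower signal means less secretion.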
TDP1 cell CPT = growth inhibition of DT40 Tdp1-/-;hTDP1 cells with camptothecin (screen for TDP1 inhibitors); Potency, µM (top dose mostly 46.2 µM), for inactives: top-dose activity change, negative = growth inhibition, actives largely listed as inhibitors; hit rate 12% among 420,000; chicken DT40 Tdp1-/-;hTDP1 cells + 20 nM CPT, ATP luminescence, 48 h; AID 686979; also: potency is read from the fitted curve at half-maximal effect; nearly all actives have a fitted effect of over 55% in size
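Chicken DT40 Tdp1-/- cells complemented with human TDP1, 400 cells/well, exposed to compounds plus 20 nM camptothecin for at least 48 h at 37 C; viability read as ATP content by CellTiter-Glo luminescence.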
RORg inh = ROR gamma (mouse) transcription inhibition; Drosophila S2 Gal4-RORgamma UAS-luciferase reporter, 20 h; hit rate 5.4% among 310,000; AID 2551; Potency, µM (highest dose often 53.6 µM), for inactives: top-dose activity change, negative = inhibition, usual class: inhibitors; also: potency is read from the fitted curve at half-maximal effect; nearly all actives have a fitted effect of over 60% in size
Target sequence (P51450 whole entry, looked up, the tested form may be a part): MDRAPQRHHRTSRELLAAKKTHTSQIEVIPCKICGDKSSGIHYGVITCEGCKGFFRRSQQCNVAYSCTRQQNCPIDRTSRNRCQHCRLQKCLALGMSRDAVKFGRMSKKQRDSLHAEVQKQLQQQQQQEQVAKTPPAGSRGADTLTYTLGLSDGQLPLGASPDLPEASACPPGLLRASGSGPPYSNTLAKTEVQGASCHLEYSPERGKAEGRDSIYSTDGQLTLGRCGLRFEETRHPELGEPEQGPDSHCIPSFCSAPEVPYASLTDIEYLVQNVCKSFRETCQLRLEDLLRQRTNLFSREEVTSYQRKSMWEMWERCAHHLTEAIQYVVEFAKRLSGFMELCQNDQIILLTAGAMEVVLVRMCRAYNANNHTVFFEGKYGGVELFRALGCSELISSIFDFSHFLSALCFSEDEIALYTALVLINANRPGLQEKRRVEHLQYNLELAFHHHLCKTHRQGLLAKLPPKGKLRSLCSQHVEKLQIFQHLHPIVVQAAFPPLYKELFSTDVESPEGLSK
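Luminescence from a UAS-regulated Photinus luciferase reporter in stably transfected Drosophila Schneider cells is measured; decreased signal marks ROR gamma inhibition. Fusion expression is induced by 700 uM copper sulfate for 20 hr.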
TDP1 cell noCPT = qHTS for Inhibitors of human tyrosyl-DNA phosphodiesterase 1 (TDP1): qHTS in cells in absence of CPT | Potency, µM (top dose mostly 46.2 µM), without a hit: at the top dose activity change, negative = growth inhibition, actives largely listed as inhibitors | hit rate 15% among 420,000 | DT40 Tdp1-/- hTDP1 cells, no CPT, ATP luminescence, 48 h; also: potency is read from the fitted curve at half-maximal effect; nearly all actives have a fitted effect of over 55% in size
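No-CPT arm: Tdp1-/-;hTDP1 DT40 cells (400/well) plus compounds, incubated ≥48 hr at 37 °C. Readout CellTiter-Glo luminescence.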
ELG1 DNA repair = ELG1-dependent DNA repair inhibition. HEK293T ELG1-luciferase reporter, luminescence, 16 h; DNA damage induced by 5-fluorouridine. Potency, µM (highest dose often 46.1 µM), for inactives: at the highest dose activity change, negative = inhibition, hits mostly inhibitors. hit rate 2.3% among 330,000. AID 504467; also: potency is read from the fitted curve at half-maximal effect; nearly all actives have a fitted effect of over 55% in size
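Step one: seed 2,000 cells per well. Step two: pin-transfer compound or DMSO alongside 5-fluorouridine. Step three: incubate 16 hr, 37 °C, 5% CO2. Step four: add ONE-Glo, wait 30 min, read luminescence.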
* hit, by the source's call; i = inactive; ? = inconclusive; . = no result shown; ! = a repeat was not active; [ ] = another dose, or the depositor's remark. A selection: hits, their analogues and other compounds. The true share with any hit is near 21%. Unless noted, calls follow the shape of the dose curve; as a rule, active = well fitted curve in the direction sought with a large enough effect; inconclusive = small, poorly fitted or top-dose-only effect, or another doubt; inactive = no such curve, though single readings can be large; an effect the other way counts as inactive or inconclusive. % is scaled to controls: 0 for no effect and ±100 for the full control effect.

SMILES	Gal4-VP16 FLuc	IL-1B inflam inh	TDP1 cell CPT	RORg inh	TDP1 cell noCPT	ELG1 DNA repair
COc1ccc(-n2nc(C(=O)NCc3ccc(F)cc3Cl)c3c4ccccc4n(C)c3c2=O)cc1Cl	.	.	-1.0%	.	-0.6%	.
Cc1ccc(-c2nc(CSCC(=O)N3CCOCC3)c(C)o2)cc1	2.2%	18.3	-2.6%	-0.4%	-15.7%	?
COc1cccc(CNC(=O)c2cc3c(C)nc4ccccc4c3o2)c1	?	-13.5	23.1µM*	32.0%	18.4µM*	?
COc1ccccc1N1N=C(c2ccc([N+](=O)[O-])cc2)CC1c1ccccc1 (stereo unspecified)	2.4%	-14.6	?	0.0%	?	3.1%
CC(NC(=O)c1ccc(CS(C)(=O)=O)cc1)C1CC2CCC1C2 (stereo unspecified)	-0.7%	5.6	-6.0%	1.4%	-14.1%	-2.5%
COc1ccc(C2C(C(N)=O)=C(C)Nc3nc(CCCO)nn32)c(OC)c1 (stereo unspecified)	.	.	-16.6%	.	3.3%	.
CCOC(=O)n1c(=O)[nH]c2ccc(Br)cc21	-2.6%	-0.3	-0.2%	-3.6%	18.4µM*	1.4%
C=CCN1C(=O)C(O)(CC(=O)c2ccc(OC)cc2OC)c2cc(Br)ccc21 (stereo unspecified)	-11.3%	-4.6	?	32.2%	?	-11.9%
COc1ccc(Br)cc1C(=O)NC(=S)Nc1ccc(CN2CCOCC2)cc1	?	-68.4*	18.4µM*	?	13µM*	?
CCN(CC)CCNC(=O)c1ccc(NC(=O)COc2ccc3c(c2)CCC3)cc1	.	-5.2	?	.	?	1.7%
COc1ccccc1-c1cccc(-c2nc(C(=O)N3CCCCC3)cc3c2[C@H](CCO)N(S(=O)C(C)(C)C)C3)c1 (stereo partly specified)	.	-8.7	20.6µM*	.	18.4µM*	.
O=C(Nc1c2c(nn1-c1ccc(Cl)cc1)CS(=O)(=O)C2)c1ccc(Br)cc1	.	.	23.1µM*	.	16.4µM*	.
CC(C)(C)OC(=O)C[C@H]1C/C=C\C[C@@H](CC(=O)N(CCO)Cc2ccccc2)C(=O)NC[C@H](c2ccccc2)OC1=O	.	-0.5	20.6µM*	.	14.6µM*	18.3µM*
CCOC(=O)/C(=C\c1ccc([N+](=O)[O-])o1)NC(=O)c1ccccc1	17.9%	-8.3	23.1µM*	-44.1%	17.8µM*	?
CCN1CCN(S(=O)(=O)c2ccc(Cl)c(C(=O)N(C)Cc3cccc(Cl)c3Cl)c2)CC1	.	-69.0*	16.4µM*	.	20.6µM*	?
CC1CCCC(NC(=O)COC(=O)c2cc(=O)[nH]c3ccccc23)C1C (stereo unspecified)	.	-0.8	4.3%	.	17.2%	-3.0%
CC(C)(C)NNC(=S)Nc1ccc(S(=O)(=O)N2CCOCC2)cc1	?	16.2	-9.2%	5.62µM*	?	?
O=C(CC1C(=O)N(c2ccccc2)C(=O)N1Cc1ccc(F)cc1)Nc1cccc(F)c1 (stereo unspecified)	.	.	?	.	23.1µM*	.
c1ccc(Cc2nn3c(COc4ccccc4)nnc3s2)cc1	17.0%[0.365 µM]	-5.8	?	25.0%	18.4µM*	0.0%
CC(C)c1nc2ccc(C(=O)NCCCN3CCN(c4cccc(Cl)c4)CC3)cc2o1	.	.	18.4µM*	.	20.6µM*	.
CCNC(=O)N(CC)C[C@H]1N[C@@](Cc2ccccc2)(C(=O)OC)[C@H]2C(=O)N(Cc3ccccc3)C(=O)[C@@H]12	.	11.8	12.2%	.	-28.2%	-1.9%
CCn1c(=N)n(CC(=O)c2ccc(OC)cc2)c2ccccc21	1.5%	?	?	?	?	1.3%
CCOC(=O)c1cnc2c(OC)cccc2c1NCc1cccnc1	-7.7%	-28.1	-4.6%	-7.7%	-5.5%	-18.9%
CCN(CC)S(=O)(=O)c1ccc2oc(SCC(=O)NC3CC3)nc2c1	-2.0%	27.3	-23.9%	1.2%	-11.1%	?
COc1ccc(CN(C)CC(=O)N(C)CC(=O)Nc2ccccc2Br)cc1F	.	11.6	-4.3%	.	?	3.8%
SMILES	Gal4-VP16 FLuc	IL-1B inflam inh	TDP1 cell CPT	RORg inh	TDP1 cell noCPT	ELG1 DNA repair
COC1=Nc2ccccc2N2CCN=C12	.	-17.7	9.6%	.	39.2%	.
CCN(Cc1ccccc1OC)CC1CCCN(CCc2cccc(OC)c2)C1 (stereo unspecified)	1.7%	?	14.6µM*	0.2%	?	0.6%
CCCCN1CC(N2CCN(C(=O)c3ccco3)CC2)CS1(=O)=O (stereo unspecified)	.	9.8	-17.2%	.	0.2%	.
COc1ccc(S(=O)(=O)N(C)C[C@H]2Oc3cc(Br)ccc3S(=O)(=O)N([C@H](C)CO)C[C@H]2C)cc1	.	22.7	?	.	20.6µM*	.
C=CCNC(=O)C(=O)NCCOc1ccccc1Cl	-5.1%	15.7	11.6µM*	22.2%	?	-10.8%
COc1ccc(CNCc2ccccc2)cc1COc1ccc(NC(C)=O)cc1	.	.	8.91µM*	.	10µM*	.
COc1ccc(S(=O)(=O)N2CCCCC2)cc1NC(=O)Cc1ccc(Br)cc1	.	0.0	?	.	-17.5%	.
C/C(=N/NC(=O)c1ccncc1)c1ccc(NC(=O)c2ccc(Cl)cc2Cl)cc1	-2.5%	16.2	-9.5%	-0.9%	-3.8%	?
CCCCC[C@H]1CN(Cc2ccccc2)C(=O)[C@@H]1CC(=O)NCc1ccc(OC)cc1	0.5%	-20.3	20.6µM*	?	16.4µM*	-1.9%
COc1ccc(NCc2ccc([N+](=O)[O-])s2)cc1	?	-71.3*	?	-3.6%	20.6µM*	-17.7%
COc1cccc(NC(=O)Cn2c(=O)n(-c3ccccc3)c(=O)c3sccc32)c1	4.7%	-4.5	?	2.9%	13µM*	?
Cc1c(C(=O)O)oc2ccc(S(=O)(=O)N3CCCC3)cc12	-17.4%	24.9	9.0%	-5.8%	9.8%	16.0%
CCCCCCCCCC(=O)Nc1cccnc1	0.0%	.	.	13.5%	.	-5.7%
Cc1ccc(-c2nnc(SCC(=O)N3CCc4ccccc43)o2)cc1	.	.	6.1%	.	-3.2%	.
CC(C)C(=O)N1CCC1(C)C(=O)Nc1ccc(-n2cccc2)cc1 (stereo unspecified)	.	-12.2	?	.	?	.
CCc1nc2c(OCc3c(C)noc3C)cccn2c1N(C)C(=O)c1ccccc1F	.	74.0	-12.3%	.	-12.9%	.
CCOC(=O)c1cc(C)n(-c2ccc(OC)c(OC)c2)c1C	-2.2%	6.7	?	-5.8%	18.4µM*	-18.2%
Cc1c(NC(=O)CCc2ccc(S(=O)(=O)N3CCOCC3)cc2)c(=O)n(-c2ccccc2)n1C	.	9.2	1.1%	.	-13.5%	.
CCn1c2ccccc2c2nnc(SCCN3CCCCC3)nc21	18.2%	?	25.9µM*	-3.1%[1.91 µM]	?	-7.0%
